What is called inhibition is the relative decrease from the control value, in per cent.

The structures appear in SMILES notation. Inconclusive results are not listed. The source made the active and inactive calls.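 Rule for the calls, unless noted: active = GFP signal, as percent of the solvent control, above the screen mean plus 3 SD, about 149; inconclusive = no reading because the compound's own fluorescence upset strain identification; inactive = the rest.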

Experiment [1] can be described thus: rapamycin-like changes in RPL19A-GFP expression – cell-based, S. cerevisiae, multiplex flow cytometry, primary screen (AID 1862; in the data active = percent of DMSO control GFP below about 86%;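 note: lower values mimic rapamycin by blocking the RPL19A rise seen in DMSO cells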). The note with it: S. cerevisiae RPL19A-GFP strain, flow cytometry fluorescence, 3 h; at 10 µM; stronger effect = lower value. For orientation: A flow cytometer gives signals particle by particle.
A short description of experiment [2]: TOR pathway GLN3 branch reporter MEP2-GFP changes – S. cerevisiae, multiplex flow cytometry, primary screen (AID 1867;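 active = GFP response, as percent of the DMSO control, above the screen-wide mean plus 3 SD, about 139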;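 note: median GFP channel fluorescence of barcode-gated MEP2-GFP cells measured by flow cytometry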). The conditions noted are these: S. cerevisiae MEP2-GFP strain, 3 h, at 10 µM, stronger effect = higher value, 100% means same as DMSO wells.
Experiment [3] can be described thus: TOR pathway RTG branch CIT2 reporter changes – S. cerevisiae, GFP fusion, multiplex flow cytometry, primary screen (AID 1870;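 active = percent response above a set limit, the screen-wide mean plus 3 SD, cut at about 130% in these data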;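 note: barcoded CIT2-GFP strain pooled with four other GFP strains with rapamycin as positive control; median GFP fluorescence per well over plate mean of DMSO wells so 100% = DMSO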). The note with it: S. cerevisiae CIT2-GFP expression, 3 h, at 10 µM, stronger effect = higher value.
Experiment [4] in a line: TOR pathway LAP4-GFP level changes – S. cerevisiae, multiplex flow cytometry, primary screen (AID 1873). The note with it: S. cerevisiae LAP4-GFP expression, 3 h, at 10 µM, stronger effect = higher value.
Experiment [5] is described as follows: yeast AGP1-GFP level changes, GLN3 branch – cell-based, multiplex flow cytometry, S. cerevisiae, primary screen (AID 1887;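 active = GFP signal above the screen-wide mean plus 3 SD, that is over about 124.5% of the solvent control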;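 note: AGP1-GFP fusion strain of S. cerevisiae within a five-strain barcoded multiplex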). The conditions noted are these: 3 h, at 10 µM, stronger effect = higher value.
Experiment [6] in a line: reduced mouse 2C T cell binding to pMHC/ICAM-1 vesicles – MLPCN validation set, flow cytometry, LFA-1/ICAM-1 modulator project, pilot screen (AID 2523;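 active = response below a set limit, under 55% cells CD8-positive and vesicle-bound, and CD8 cells' 90th-percentile brightness under 279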;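 for vesicle binding response: mean PE anti-B7-1 fluorescence of CD8+ cells relative to row control; 100% = QL9-loaded vesicles with DMSO vehicle in the same plate row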). The conditions noted are these: 2C mouse CD8+ T cells, at 7 µM, stronger effect = lower value; double positive events: measured here: CD8+/vesicle+ event percentage.
The target in experiment [7] is Integrin beta-1 (Homo sapiens) + Integrin alpha-4 (Homo sapiens) (UniProt P13612+P05556). Nature of the experiment: alpha4beta1 integrin LIBS antibody binding reduction – U937 cells, HUTS-21 mAb, flow cytometry, validation set, VLA-4 allosteric modulator project, pilot screen (AID 2674;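 active = inhibition above 50%, about 3 SD of the validation set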;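 note: antibody binding induced by the VLA-4 ligand LDV present at three times its Kd; 0% = LDV ligand with antibody and no compound and 100% = antibody without LDV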). The note with it: HUTS-21 LIBS mAb binding, at 6.7 µM, stronger effect = higher value, binding induced by LDV ligand.

Experiment [8] in a line: calorie-restriction mimetic ROS inhibitors, yeast – validation compound set, pilot screen (AID 2706;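 active = superoxide response below 65% of plate, a cut near 3 SD across the whole screen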;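 note: yeast exposed to compound for one week at 30 degrees C before staining; 100% = mean of all compound wells on the same plate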). The note with it: S. cerevisiae aging, superoxide DHE fluorescence; at 10 µM; stronger effect = lower value.
Experiment [9] deals with Beta-adrenergic receptor kinase 1 (Homo sapiens) (UniProt P25098). Nature of the experiment: GRK2 binders displacing RNA aptamer, biochemical, validation, human GRK2, bead flow cytometry (AID 488806;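 active = aptamer binding inhibition above 30%, about 3 SD of noise from non-fluorescent compounds; inactive = inhibition at or below 30%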). The conditions noted are these: bead-bound GRK2, FAM-aptamer displacement, at 10 µM, stronger effect = higher value.
In experiment [10] the target is Beta-2 adrenergic receptor (Homo sapiens) (UniProt P07550). Put plainly: agonist-induced loss of surface beta2AR – cell-based, FAP fluorogen, flow cytometry, validation set, pilot screen (AID 504459;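 active = percent response above 42, roughly 3 SD of non-fluorescent test compounds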;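 note: agonist-driven loss of surface beta2AR via internalization measured by FAP dye flow cytometry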). The conditions noted are these: Am2.2-beta2AR cells, at 10 µM, stronger effect = higher value.
For experiment [11], the target named is AP-2 complex subunit beta (Homo sapiens) (UniProt P63010). Put plainly: beta-arrestin/AP2 interaction blockers – biochemical, validation set, GST-AP2 beads, flow cytometry, pilot screen (AID 504541;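 active = inhibition above 54%, about 3 SD of non-fluorescent compounds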;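 note: AP2 carries R879A mutation and is captured from E. coli lysate; bead-bound FITC arrestin peptide fluorescence measuring arrestin peptide binding to AP2; 0% = DMSO wells and 100% = excess unlabeled arrestin peptide control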). The note with it: FITC arrestin peptide, at 10 µM, stronger effect = higher value, AP2 beta2 appendage fragment, R879A mutant.
Experiment [12] in a line: cytosolic pH regulators acting via V-ATPase – S. cerevisiae, pHLuorin, HTS validation (AID 504600; in the data active = response above about 15%;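 note: plate controls were DMSO for no effect and reference compound for full effect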). The conditions noted are these: V-ATPase proton transport, at 10 µM, stronger effect = higher value.
In experiment [13] the test system is anti-desmoglein-3 scFv antibody binding to human DSG3. Nature of the experiment: blockers of pathogenic pemphigus antibody–desmoglein-3 binding – biochemical, validation compound set, bead-based, flow cytometry, pilot screen (AID 588368;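 active = binding below the plate cutoff, the plate median minus 3 SD, with a reading above zero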;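 note: signal is the median channel fluorescence of bead-bound GFP antibody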). The conditions noted are these: Protein G beads, DSG3-Fc, scFv-GFP binding, at 10 µM, stronger effect = lower value.
Experiment [14] is described as follows: Nile Red efflux blockade in pump-expressing yeast – validation compound set, multiplex, phenotypic, pilot screen (AID 588506;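 active = efflux inhibition above 0.42, the validation set average plus 4 SD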;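 note: Nile Red retained in cells so higher fluorescence means more efflux inhibition; 0 = negative control wells and 1 = enniatin B 25 µM full block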). The conditions noted are these: S. cerevisiae pump-expressing triplex, Nile Red efflux flow cytometry; at 10 µM; stronger effect = higher value; the pumps come from Candida albicans.
Experiment [15] addresses ATP-binding cassette sub-family B member 6 (Homo sapiens) (UniProt Q9NP58). Nature of the experiment: blockers of ABCB6-driven porphyrin uptake – K562-ABCB6 cells, flow cytometry, validation set, pilot screen (AID 588550;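 active = inhibition above the screen-wide mean plus 3 SD, about 51%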;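 note: 0% = DMSO wells and 100% = benzethonium chloride 70 µM positive control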). The conditions noted are these: K562-ABCB6 porphyrin accumulation, 1 h, at 10 µM, stronger effect = higher value.
The nature of experiment [16]: AML differentiation inducers, ER-HoxA9 marrow cells – cell-based, GFP/MAC1 double positive, flow cytometry, validation set, primary screen (AID 588685;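 active = differentiation response of at least 50%, scaled between solvent and reference control, from cells with both markers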;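 note: compound exposure lasts four days before antibody staining and flow analysis; 0% = DMSO wells and 100% = 5 µM fulvestrant positive control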). The conditions noted are these: stronger effect = higher value, normalized: vehicle 0, fulvestrant 100.

Chain of Integrin beta-1 (Homo sapiens) + Integrin alpha-4 (Homo sapiens) (P05556 whole entry, looked up): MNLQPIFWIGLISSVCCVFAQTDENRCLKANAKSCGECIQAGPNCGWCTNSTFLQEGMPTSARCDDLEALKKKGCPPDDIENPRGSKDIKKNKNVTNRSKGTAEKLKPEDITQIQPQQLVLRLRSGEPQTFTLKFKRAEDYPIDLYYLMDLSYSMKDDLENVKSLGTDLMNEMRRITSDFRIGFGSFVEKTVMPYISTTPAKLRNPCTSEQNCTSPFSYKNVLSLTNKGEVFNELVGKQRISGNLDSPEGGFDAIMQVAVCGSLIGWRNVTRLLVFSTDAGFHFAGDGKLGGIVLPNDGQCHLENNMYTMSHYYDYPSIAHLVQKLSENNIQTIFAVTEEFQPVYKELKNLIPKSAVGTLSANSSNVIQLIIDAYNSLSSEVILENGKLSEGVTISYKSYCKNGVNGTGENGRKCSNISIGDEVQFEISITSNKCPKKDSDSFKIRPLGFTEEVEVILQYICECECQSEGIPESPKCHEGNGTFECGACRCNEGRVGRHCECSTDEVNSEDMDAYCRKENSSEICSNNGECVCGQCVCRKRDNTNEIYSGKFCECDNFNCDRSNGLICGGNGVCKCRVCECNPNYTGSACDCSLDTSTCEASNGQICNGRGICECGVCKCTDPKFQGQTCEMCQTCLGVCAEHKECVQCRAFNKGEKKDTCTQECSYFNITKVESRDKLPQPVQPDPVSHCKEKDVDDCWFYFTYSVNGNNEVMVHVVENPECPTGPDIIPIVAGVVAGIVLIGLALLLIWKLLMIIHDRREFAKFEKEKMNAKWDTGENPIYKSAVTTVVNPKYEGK
Chain of Integrin beta-1 (Homo sapiens) + Integrin alpha-4 (Homo sapiens) (P13612 whole entry, looked up): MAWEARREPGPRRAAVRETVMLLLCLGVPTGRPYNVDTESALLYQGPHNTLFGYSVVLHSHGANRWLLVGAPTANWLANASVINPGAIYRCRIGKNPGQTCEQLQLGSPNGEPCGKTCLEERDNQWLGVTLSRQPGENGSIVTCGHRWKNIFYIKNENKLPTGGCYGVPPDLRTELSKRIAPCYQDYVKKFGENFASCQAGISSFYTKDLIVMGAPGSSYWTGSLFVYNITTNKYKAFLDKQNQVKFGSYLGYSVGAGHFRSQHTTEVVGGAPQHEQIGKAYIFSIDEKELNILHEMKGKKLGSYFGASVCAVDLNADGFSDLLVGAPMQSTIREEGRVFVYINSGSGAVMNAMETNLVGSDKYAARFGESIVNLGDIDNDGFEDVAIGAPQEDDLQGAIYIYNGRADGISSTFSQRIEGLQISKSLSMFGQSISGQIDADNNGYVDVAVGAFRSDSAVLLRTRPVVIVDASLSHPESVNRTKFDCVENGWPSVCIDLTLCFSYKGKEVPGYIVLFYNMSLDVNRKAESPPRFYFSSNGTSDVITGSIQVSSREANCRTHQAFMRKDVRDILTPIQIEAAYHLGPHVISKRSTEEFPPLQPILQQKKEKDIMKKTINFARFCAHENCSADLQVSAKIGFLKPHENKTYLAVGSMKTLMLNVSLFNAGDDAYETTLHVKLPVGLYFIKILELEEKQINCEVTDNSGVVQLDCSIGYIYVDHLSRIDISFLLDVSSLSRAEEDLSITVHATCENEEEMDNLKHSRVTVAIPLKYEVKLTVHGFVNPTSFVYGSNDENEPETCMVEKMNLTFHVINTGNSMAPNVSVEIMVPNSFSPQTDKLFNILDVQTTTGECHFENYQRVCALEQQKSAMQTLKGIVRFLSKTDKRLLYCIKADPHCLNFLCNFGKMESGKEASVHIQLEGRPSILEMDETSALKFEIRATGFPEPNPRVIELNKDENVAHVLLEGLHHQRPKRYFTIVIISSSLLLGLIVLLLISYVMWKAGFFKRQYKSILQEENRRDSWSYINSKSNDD
Chain of Beta-2 adrenergic receptor (Homo sapiens) (P07550 whole entry, looked up): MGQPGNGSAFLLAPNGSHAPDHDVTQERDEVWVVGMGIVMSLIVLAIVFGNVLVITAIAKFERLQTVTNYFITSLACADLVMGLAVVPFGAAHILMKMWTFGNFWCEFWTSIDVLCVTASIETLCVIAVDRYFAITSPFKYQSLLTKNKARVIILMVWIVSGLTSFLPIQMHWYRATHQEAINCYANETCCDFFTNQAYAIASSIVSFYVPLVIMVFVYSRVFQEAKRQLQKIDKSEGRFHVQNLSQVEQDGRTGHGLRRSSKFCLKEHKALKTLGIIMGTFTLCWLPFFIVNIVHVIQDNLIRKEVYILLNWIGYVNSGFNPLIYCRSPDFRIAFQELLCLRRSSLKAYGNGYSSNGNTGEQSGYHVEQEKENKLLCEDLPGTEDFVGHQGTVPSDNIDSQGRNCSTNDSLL
Chain of Beta-adrenergic receptor kinase 1 (Homo sapiens) (P25098 whole entry, looked up): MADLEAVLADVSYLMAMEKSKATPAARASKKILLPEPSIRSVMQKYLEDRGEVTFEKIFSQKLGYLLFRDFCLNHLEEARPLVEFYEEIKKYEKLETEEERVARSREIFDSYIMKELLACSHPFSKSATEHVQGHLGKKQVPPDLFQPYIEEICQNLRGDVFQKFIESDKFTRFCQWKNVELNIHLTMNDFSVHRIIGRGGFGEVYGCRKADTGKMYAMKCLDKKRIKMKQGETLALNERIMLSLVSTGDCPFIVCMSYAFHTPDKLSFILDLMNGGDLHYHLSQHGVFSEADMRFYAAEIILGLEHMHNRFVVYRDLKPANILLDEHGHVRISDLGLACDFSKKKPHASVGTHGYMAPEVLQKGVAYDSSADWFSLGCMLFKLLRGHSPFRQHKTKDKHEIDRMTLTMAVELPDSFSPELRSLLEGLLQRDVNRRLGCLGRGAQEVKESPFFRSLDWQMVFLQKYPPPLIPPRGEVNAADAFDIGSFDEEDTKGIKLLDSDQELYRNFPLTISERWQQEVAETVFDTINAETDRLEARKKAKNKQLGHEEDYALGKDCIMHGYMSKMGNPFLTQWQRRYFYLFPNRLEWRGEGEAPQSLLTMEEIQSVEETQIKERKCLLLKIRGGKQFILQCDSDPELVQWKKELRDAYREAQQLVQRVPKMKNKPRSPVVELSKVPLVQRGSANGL
Chain of ATP-binding cassette sub-family B member 6 (Homo sapiens) (Q9NP58 whole entry, looked up): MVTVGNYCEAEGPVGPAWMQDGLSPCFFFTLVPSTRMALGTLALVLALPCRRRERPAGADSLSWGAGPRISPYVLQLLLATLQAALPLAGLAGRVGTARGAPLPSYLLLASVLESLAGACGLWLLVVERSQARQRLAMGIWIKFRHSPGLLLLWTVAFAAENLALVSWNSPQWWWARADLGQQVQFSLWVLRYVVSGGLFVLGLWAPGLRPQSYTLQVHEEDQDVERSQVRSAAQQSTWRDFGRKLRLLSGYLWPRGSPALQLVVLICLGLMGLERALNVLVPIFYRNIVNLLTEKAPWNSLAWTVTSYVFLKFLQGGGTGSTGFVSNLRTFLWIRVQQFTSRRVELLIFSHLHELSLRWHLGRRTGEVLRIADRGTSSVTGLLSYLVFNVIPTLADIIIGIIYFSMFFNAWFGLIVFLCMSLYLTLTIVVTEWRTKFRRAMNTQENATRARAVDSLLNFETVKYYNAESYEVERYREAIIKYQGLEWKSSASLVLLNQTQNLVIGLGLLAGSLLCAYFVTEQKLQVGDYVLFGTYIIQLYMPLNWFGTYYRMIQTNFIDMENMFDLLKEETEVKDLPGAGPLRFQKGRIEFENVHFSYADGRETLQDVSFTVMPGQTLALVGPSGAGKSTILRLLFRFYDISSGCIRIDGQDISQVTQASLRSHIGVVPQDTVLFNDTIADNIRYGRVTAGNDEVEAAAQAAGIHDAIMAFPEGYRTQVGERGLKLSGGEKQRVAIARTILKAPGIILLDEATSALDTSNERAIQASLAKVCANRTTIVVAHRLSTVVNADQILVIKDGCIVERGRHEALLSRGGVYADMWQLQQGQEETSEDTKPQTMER
Chain of AP-2 complex subunit beta (Homo sapiens) (P63010 whole entry, looked up, the tested form may be a part, one chain of several): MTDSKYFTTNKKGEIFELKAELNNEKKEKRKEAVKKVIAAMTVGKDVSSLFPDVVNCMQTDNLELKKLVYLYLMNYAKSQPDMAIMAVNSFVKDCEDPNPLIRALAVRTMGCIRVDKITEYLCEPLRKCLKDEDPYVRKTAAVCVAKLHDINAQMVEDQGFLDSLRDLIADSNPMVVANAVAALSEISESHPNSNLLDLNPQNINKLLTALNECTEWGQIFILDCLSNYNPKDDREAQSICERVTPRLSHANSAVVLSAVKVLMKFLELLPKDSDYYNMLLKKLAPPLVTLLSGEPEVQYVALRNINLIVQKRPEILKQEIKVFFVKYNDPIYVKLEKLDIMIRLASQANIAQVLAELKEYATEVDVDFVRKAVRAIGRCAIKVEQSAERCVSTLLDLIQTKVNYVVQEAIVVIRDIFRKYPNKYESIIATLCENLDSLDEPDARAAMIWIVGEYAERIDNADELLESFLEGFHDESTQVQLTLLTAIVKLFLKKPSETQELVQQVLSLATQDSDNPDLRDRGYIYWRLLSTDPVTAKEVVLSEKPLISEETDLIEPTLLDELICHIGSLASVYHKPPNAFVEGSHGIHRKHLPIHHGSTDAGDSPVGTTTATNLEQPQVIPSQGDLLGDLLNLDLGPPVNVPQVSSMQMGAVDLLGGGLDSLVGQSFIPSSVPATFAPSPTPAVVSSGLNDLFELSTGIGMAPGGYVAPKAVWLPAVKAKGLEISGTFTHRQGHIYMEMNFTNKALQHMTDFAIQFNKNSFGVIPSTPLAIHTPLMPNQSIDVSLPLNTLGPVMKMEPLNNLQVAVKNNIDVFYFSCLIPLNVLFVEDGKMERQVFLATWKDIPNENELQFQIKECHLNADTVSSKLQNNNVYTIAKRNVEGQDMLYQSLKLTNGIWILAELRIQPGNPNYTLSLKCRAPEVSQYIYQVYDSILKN

`Nc1nc(SCc2ccc([N+](=O)[O-])cc2)c2ncn(C3OC(CO)C(O)C3O)c2n1` (stereo not given): the percent of DMSO control GFP in experiment [1] was 108% (inactive). Also, the GFP response vs DMSO in [2] is 99.7% (inactive); in experiment [4] it was 100% (inactive). In addition, the percent response of DMSO control in [3] is 106% (inactive). Besides, the GFP response, % of DMSO in experiment [5] was 107% (inactive). The double positive events in experiment [6] amounted to 63.2%. Moreover, in experiment [6], the vesicle binding response is 169% (inactive). Moreover, the inhibition in experiment [7] is 8.29% (inactive); in [11], 14.6% (inactive); in experiment [15], 2% (inactive). Besides, the superoxide response (% of plate) in experiment [8] is 105% (inactive). Moreover, in experiment [9], the aptamer binding inhibition was 0% (inactive). Also, the response in [10] was -15.6% (inactive); in [12] it was 0.04% (inactive). For the same compound, the binding (% of control) in [13] is 98.1% (inactive). Also, in [14], the efflux inhibition (fraction of control) was -0.07 (inactive). Further, the differentiation response in [16] is -7.5% (inactive).
As for `CC(CCCC(C)(C)O)NC(=O)c1ccc(OC2CCN(C(=O)C3CC3)CC2)cc1` (stereo not given), the percent of DMSO control GFP in [1] was 102% (inactive). The figures for the GFP response vs DMSO in [2] and in experiment [4] were 96.3% (inactive) and 108% (inactive), respectively. Moreover, in experiment [3], the percent response of DMSO control was 98.6% (inactive). Besides, in experiment [5], the GFP response, % of DMSO was 99.8% (inactive). The double positive events in experiment [6] was found to be 60.9%. Further, the vesicle binding response in [6] was 200% (inactive). Also, the inhibition was 20.1% (inactive) in experiment [7], 10.3% (inactive) in [11] and 3% (inactive) in experiment [15]. Further, the superoxide response (% of plate) in experiment [8] is 97.8% (inactive). Moreover, in [9], the aptamer binding inhibition was 1% (inactive). Besides, the response in [10] was -15.1% (inactive); in [12], -0.73% (inactive). Further, the binding (% of control) in experiment [13] was 101% (inactive). The efflux inhibition (fraction of control) in experiment [14] was 0.08 (inactive). The differentiation response in experiment [16] was -12% (inactive).
Consider `Cc1ccc(S(=O)(=O)NC(C(=O)Oc2cc3oc(=O)cc(C)c3cc2Cl)C(C)C)cc1` (stereo not given), for which the percent of DMSO control GFP in experiment [1] was 102% (inactive). For the same compound, the results for the GFP response vs DMSO in [2] and in experiment [4] were 102% (inactive) and 103% (inactive), respectively. Besides, the percent response of DMSO control in [3] was 97.7% (inactive). Moreover, the GFP response, % of DMSO in experiment [5] was 111% (inactive). Besides, the double positive events in experiment [6] came out at 62.7%. For the same compound, the vesicle binding response in experiment [6] is 264% (inactive). In addition, the inhibition in [7] is 3.99% (inactive); in experiment [11] it was -3.53% (inactive); in [15], 7% (inactive). For the same compound, the superoxide response (% of plate) in experiment [8] was 98.7% (inactive). The aptamer binding inhibition in [9] was 3% (inactive). The results for the response in experiment [10] and in experiment [12] were -20.1% (inactive) and 1.33% (inactive), respectively. Moreover, the binding (% of control) in experiment [13] is 98.7% (inactive). Moreover, the efflux inhibition (fraction of control) in [14] was 0.21 (inactive). Besides, the differentiation response in experiment [16] was -0.06% (inactive).
Take `Cc1ccc2c(c1)c(C)cc(=O)n2CCC(=O)O`: in experiment [1], the percent of DMSO control GFP is 101% (inactive). The GFP response vs DMSO was 102% (inactive) in experiment [2] and 116% (inactive) in experiment [4]. Moreover, in experiment [3], the percent response of DMSO control was 98.6% (inactive). Moreover, the GFP response, % of DMSO in experiment [5] is 102% (inactive). The compound also gave a double positive events in experiment [6] of 61.6%. For the same compound, the vesicle binding response in experiment [6] is 210% (inactive). The figures for the inhibition in [7], in [11] and in [15] were 13.2% (inactive), 11.3% (inactive) and 3% (inactive), respectively. Further, the superoxide response (% of plate) in [8] is 97.2% (inactive). Moreover, the aptamer binding inhibition in [9] was 17% (inactive). Further, the values for the response in experiment [10] and in [12] were 4.73% (inactive) and 1.4% (inactive), respectively. Besides, the binding (% of control) in experiment [13] was 101% (inactive). Further, the efflux inhibition (fraction of control) in experiment [14] was -0.24 (inactive). In addition, the differentiation response in experiment [16] was -20% (inactive).
For `O=C(CN1CC[n+]2c(-c3cccs3)csc21)c1ccc(Br)cc1`, the percent of DMSO control GFP in experiment [1] is 103% (inactive). The GFP response vs DMSO in experiment [2] was 104% (inactive); in [4], 103% (inactive). In experiment [3], the percent response of DMSO control was 108% (inactive). Besides, the GFP response, % of DMSO in [5] is 107% (inactive). For the same compound, the double positive events in experiment [6] is 64%. Moreover, in experiment [6], the vesicle binding response is 142% (inactive). Besides, the inhibition was 1.59% (inactive) in experiment [7], 14.7% (inactive) in [11] and -9% (inactive) in experiment [15]. Moreover, the superoxide response (% of plate) in experiment [8] was 96.7% (inactive). Further, in experiment [9], the aptamer binding inhibition is 0% (inactive). Moreover, the response in experiment [10] is 10.7% (inactive); in experiment [12] it was 1.44% (inactive). Moreover, the binding (% of control) in experiment [13] is 99% (inactive). In addition, the efflux inhibition (fraction of control) in experiment [14] was -0.085 (inactive). The differentiation response in experiment [16] is -7.5% (inactive).

These data come from PubChem BioAssay.
